TRHR agonist: TRH receptor (human) agonism | AID 493084 | P34981 | 360,000 tested, 0.18% active | activation, % at 2 µM | TRHR cells, calcium flux fluo-8, FDSS agonist mode
Target sequence (P34981 whole entry, looked up): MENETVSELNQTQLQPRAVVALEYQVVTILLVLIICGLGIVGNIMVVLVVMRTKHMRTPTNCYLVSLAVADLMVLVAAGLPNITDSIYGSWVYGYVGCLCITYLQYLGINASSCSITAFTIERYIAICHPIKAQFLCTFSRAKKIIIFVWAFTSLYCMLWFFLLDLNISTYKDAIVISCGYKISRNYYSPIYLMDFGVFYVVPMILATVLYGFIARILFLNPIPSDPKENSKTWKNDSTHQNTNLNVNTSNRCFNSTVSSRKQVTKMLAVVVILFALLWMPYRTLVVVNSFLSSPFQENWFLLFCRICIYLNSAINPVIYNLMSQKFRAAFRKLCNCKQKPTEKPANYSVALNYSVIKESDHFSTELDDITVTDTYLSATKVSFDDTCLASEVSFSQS
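Agonist-mode FDSS calcium read (Ex 480/Em 530, 1 s cycles) in 1536-well TRHR cells with fluo-8 dye, after 10-cycle baseline and 23 nL compound addition; TRH at EC20 (10 nM final) added afterwards for the enhancer phase.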
TRHR enhancer: allosterically enhances the human TRH receptor | P34981 | TRHR cells, fluo-8 calcium fluorescence, EC20 TRH enhancement | enhancement, % at 2 µM | 360,000 tested, 0.66% active | AID 493056; in the data active means enhancement above about 30%
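Enhancer read-out: after compound pinning and an initial kinetic agonist-mode read, an EC20 of TRH (10 nM final) was injected and fluo-8 calcium signal (Ex 480/Em 530) followed at 1 s/cycle for 100 cycles in TRHR-expressing cells.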
D1 antagonist: human D1 dopamine receptor antagonism. 360,000 tested, 3.2% active. activity change, negative = inhibition, % at 10 µM. P21728. HEK293 TREx D1 cells, calcium flux, dopamine EC80; active compounds read low. AID 504652; in the data active means activity change below about -30%
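Tetracycline-induced HEK293 Trex D1 cells, force-coupled to calcium, dye-loaded; compounds added and read 180 s, then EC80 dopamine added and calcium flux tracked kinetically another 180 s.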
D1 potentiator: enhances dopamine response at the human D1 receptor; P21728; HEK293 TREx D1 cells, calcium flux, dopamine EC20 potentiation; potentiation, % at 10 µM; 360,000 tested, 0.036% active; AID 504651; in the data active means potentiation above about 30%
D1 ag: activates the human D1 dopamine receptor; P21728; HEK293 T-REx D1 cells, calcium flux, agonist mode; 360,000 tested, 1% active; activation, % at 2 µM
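Tetracycline-induced HEK293 TREx D1 cells, force-coupled to calcium signalling, were dye-loaded with a no-wash calcium kit. Compound was pin-added after a 10 s baseline. Fluorescence was read kinetically at 1 cycle/s for 180 s, with calcium rises flagged as agonism.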
Of the large screens only hits and unclear results are named; the others gave an inactive call; ! = not confirmed by another sample. Only some compounds are listed: those with a hit (about 4.7% of all), similar ones and a draw of the others. Unless noted, no stated cut-off is given here; in the data, active means activation above about 30%; inactive means the rest.

Fc1ccc(Nc2c(-c3ccco3)nc3ccccn23)cc1	TRHR enhancer 31.1!
COCCNC(=O)CCCn1c(SCc2ccccc2Cl)nc2c(sc3ccccc32)c1=O	none
CCCCN1C2CCCC1CC(NC(=O)c1cccc(Cl)c1)C2 (stereo not given)	D1 antagonist -34.7
O=C(N/N=C/c1sc(N2CCOCC2)nc1-c1ccccc1)c1ccccc1Cl	none
Cc1ccc(NC(=O)CSCC(=O)NC2(C)CCS(=O)(=O)C2)cc1 (stereo not given)	D1 antagonist -40 (no result: D1 potentiator)
N#Cc1cccc(NC(=O)c2ccc3c(c2)N(Cc2cccc(Cl)c2)C(=O)c2ccccc2S3(=O)=O)c1	TRHR enhancer 31
Fc1ccc(CNc2nc(-c3ccc(Cl)cc3)cc(C(F)(F)F)n2)cc1	none
COC(=O)c1cn(NC(=O)/C=C/c2cccc(OC)c2OC)c(=O)c2ccccc12	none
CCOC(=O)c1cc(-c2ccccc2)n(CC(=O)NCc2ccccc2OC)c1C	none
O=C(CSc1c2c(nc3ccc(Cl)cc13)CCCC2)N1CCN(c2cccc(Cl)c2)CC1	none
CCCc1nnc(N2C(=O)c3oc4ccc(F)cc4c(=O)c3C2c2ccc(C(=O)OC)cc2)s1 (stereo not given)	none
CC(C)NC(=O)c1ccccc1NS(=O)(=O)c1ccc(Br)s1	none
O=C(Nc1cccc(Cl)c1)OCCOc1ccccc1	D1 antagonist -31.0
O=C(/C=C/c1cccc([N+](=O)[O-])c1)Nc1ccc(NC(=O)c2cccs2)cc1	D1 antagonist -78
Cc1nc2ccc(-c3ccccc3)cc2o1	D1 antagonist -46
COc1ccccc1N1N=C(c2ccc([N+](=O)[O-])cc2)CC1c1ccccc1 (stereo not given)	D1 ag 63
COc1cc(C(=O)NCCc2cn3ccccc3n2)cc(OC)c1OC	TRHR enhancer 30.1
O=C(c1ccccc1)c1ccc(Sc2ccc([N+](=O)[O-])cc2)cc1	D1 antagonist -31.0
COc1ccc(Br)cc1C1CC(=O)N2CN(C)CSC2=C1C#N (stereo not given)	none
Cc1ccc(/C=C/c2onc(C)c2S(=O)(=O)N2CCC(C(=O)N3CCOc4ccc(C)cc43)CC2)cc1	none
Cc1ccc(C(=O)Nc2ccc(N3CCN(S(C)(=O)=O)CC3)cc2)cc1C	none
CCC(C)(C)NC(=O)C1CCC(CNS(=O)(=O)c2cccc3nsnc23)CC1 (stereo not given)	D1 antagonist -40
O=C(CSc1nnc(CNC(=O)c2ccc(F)cc2)o1)c1ccccc1	D1 antagonist -31
CCOc1ccc(C(=O)c2cn(CC(=O)Nc3ccc4c(c3)OCO4)c3ccc(OC)cc3c2=O)cc1	none
CC(=O)N1CCN(C(=O)CCc2c[nH]c3ccccc23)CC1	D1 antagonist -34
O=C(NCc1ccccc1Cl)c1cc(=O)[nH]c2ccc(S(=O)(=O)N3CCCCC3)cc12	none
CCN(CC)c1ccc(CN(C(=O)c2cc(=O)c3ccccc3o2)C2CCS(=O)(=O)C2)cc1 (stereo not given)	none
CCN1C(=O)c2ccccc2S(=O)c2ccc(C(=O)NCc3ccc(Cl)cc3)cc21 (stereo not given)	none
Cc1noc(/C=C/c2ccco2)c1S(=O)(=O)N1CCC(C(=O)Nc2ccc(F)c(Cl)c2)CC1	D1 antagonist -48
Oc1ccc(/C=C/c2nc(-c3ccccc3O)n(-c3ccccc3)n2)c(O)c1	none
Cc1ccccc1C(=O)Nc1nnc(S(=O)(=O)N(C)Cc2ccc(Cl)cc2)s1	TRHR enhancer 43, D1 antagonist -31
COc1cc(-c2nnn(CC(=O)Nc3ccc(OC(F)(F)F)cc3)n2)cc(OC)c1OC	D1 antagonist -32
Cc1ccc(CNC(=O)Cn2ccn(-c3ccc(F)c(F)c3)c(=O)c2=O)cc1	none
O=C(Cn1cnc2ccccc2c1=O)c1ccc(Cl)cc1	D1 antagonist -42
O=C(COC(=O)CNC(=O)c1cccc(F)c1)NCCC1=CCCCC1	none
O=C(CNC(=O)C1CCCCCC1)OC(C(=O)Nc1cc(C(F)(F)F)ccc1Cl)c1ccccc1 (stereo not given)	none
CCCOc1ccc(NC(=O)CC2C(=O)N(c3ccccc3)C(=O)N2Cc2ccc(F)cc2)cc1 (stereo not given)	none
CCOC(=O)C1=C(C)NC(C)=C(C(=O)OCC)C1C(=O)OCC(N)=O	none
COc1ccccc1CN(Cc1ccco1)S(=O)(=O)c1ccc(-n2cnnn2)c(OC)c1	D1 antagonist -33.0
OCCCNc1nc(-c2ccc(Cl)cc2)nnc1-c1ccc(Br)cc1	D1 antagonist -40
COc1ccc(-c2nnc3sc(CN4C(=O)c5ccccc5C4=O)nn23)cc1	TRHR enhancer 36
O=C(O)c1ccc(CSc2nnnn2-c2ccc(F)cc2)cc1	D1 antagonist -31

Bioassay records (PubChem BioAssay)
